The record followed here is PubChem BioAssay AID720530 (The Scripps Research Institute Molecular Screening Center, 2013).

SMILES strings stand for the structures. About 260 (26%) of roughly 1,000 compounds were called active. No stated cut-off is given here; in the data, active means inhibition above about 21%; inactive means the rest. Not all results are given here.

For the assay, the target named is E3 ubiquitin-protein ligase UHRF1 (Homo sapiens) (UniProt Q96T88). Put plainly: blockers of UHRF1 binding to methyl-oligo – biochemical, TR-FRET, human UHRF1, counter-screen for MBD2 inhibitor project (AID 720530).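 Further: UHRF1 SRA domain binding a labeled hemimethylated CpG hairpin DNA; 0% = vehicle only and 100% = reference inhibitor with vehicle.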 The following applies: UHRF1 binding to methylated oligonucleotide, at 4.4 µM, hits give high values. In general terms: TR-FRET usually uses a lanthanide donor and a delayed reading to cut background.
Chain of E3 ubiquitin-protein ligase UHRF1 (Homo sapiens) (Q96T88 whole entry, looked up, the tested form may be a part): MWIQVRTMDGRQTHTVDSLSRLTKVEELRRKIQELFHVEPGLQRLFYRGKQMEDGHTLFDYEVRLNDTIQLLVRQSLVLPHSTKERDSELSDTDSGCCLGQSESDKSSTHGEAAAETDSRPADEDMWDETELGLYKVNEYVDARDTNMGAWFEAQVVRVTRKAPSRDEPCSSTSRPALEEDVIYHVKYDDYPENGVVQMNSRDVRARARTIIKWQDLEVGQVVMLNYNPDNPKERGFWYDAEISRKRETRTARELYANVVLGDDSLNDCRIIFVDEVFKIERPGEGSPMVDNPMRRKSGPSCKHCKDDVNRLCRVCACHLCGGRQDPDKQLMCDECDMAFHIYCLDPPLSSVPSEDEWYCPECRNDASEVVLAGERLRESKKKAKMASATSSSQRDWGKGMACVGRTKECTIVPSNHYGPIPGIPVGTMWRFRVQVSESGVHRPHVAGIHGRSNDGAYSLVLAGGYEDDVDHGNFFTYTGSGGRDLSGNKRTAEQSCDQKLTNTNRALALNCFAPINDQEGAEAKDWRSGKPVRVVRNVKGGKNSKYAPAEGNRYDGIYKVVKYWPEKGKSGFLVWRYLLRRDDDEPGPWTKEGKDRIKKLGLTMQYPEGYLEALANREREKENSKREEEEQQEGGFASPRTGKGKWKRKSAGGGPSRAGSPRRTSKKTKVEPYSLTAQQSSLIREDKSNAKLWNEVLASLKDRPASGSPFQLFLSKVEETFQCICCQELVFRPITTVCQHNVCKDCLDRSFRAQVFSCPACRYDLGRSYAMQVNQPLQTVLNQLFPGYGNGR
Consider `Cc1cc(/C=C2/C(=O)NC(=O)N(Cc3ccco3)C2=O)c(C)n1-c1ccc(C(=O)O)cc1`, for which the inhibition was 15.7% (inactive).

`COc1ccc(N2C(=O)/C(=C/c3ccco3)C(=O)NC2=S)cc1`: the inhibition is 97.2% (active).

With `O=C1NC(=O)N(Cc2ccco2)C(=O)/C1=C\c1ccc(-c2ccc(F)cc2)o1`, the inhibition is 12.8% (inactive).

As usually defined, the inhibition is the relative decrease from the control value, in per cent.
